This passage reports Potency and outcome results from PubChem BioAssay (Tox21).

Molecules are shown by their SMILES. “And” between values parts separate entries of the source, which are not always exact repeats. Equal values may be shown once. Records with an inconclusive call do not appear. The source made the active and inactive calls. Unless noted, calls come from the whole dose curve.

Assay [1] is described as follows: qHTS assay to identify small molecule antagonists of the sonic hedgehog signaling (Shh) pathway (AID 1259369). Note: nearly all actives have a fitted effect of over 45% in size. A digest of the protocol:
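Antagonist mode: compound added to 3T3 Gli1-Luc cells followed by conditioned-medium stimulation, 24 h at 37 C, 5% CO2. Inhibition taken as loss of Gli1-driven luciferase luminescence.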
A general note: In qHTS, concentration-response curves come from the screen itself.

A short description of assay [2]: qHTS assay to identify small molecule agonists of the androgen receptor (AR) signaling pathway in the presence of an antagonist - cell viability counter screen (AID 1259379; active = well fitted curve in the direction sought with a large enough effect in the repeat runs; an effect the other way counts as inactive or inconclusive;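 note: MDA-kb2 human breast cancer cells carrying an MMTV luciferase reporter; series mostly up to about 92 µM; nearly all actives have a fitted effect of over 25% in size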). The procedure, abridged:
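Cytotoxicity counter-screen run in the same wells as the nilutamide-challenged (3.0 µM final) AR agonist assay in MDA-kb2 cells. Compounds tested at 15 concentrations for 16 h, 37 °C without CO2; CellTiter-Fluor fluorescence read.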

A short description of assay [3]: qHTS assay to identify small molecule agonists of the estrogen receptor beta (ER-beta) signaling pathway - cell viability counter screen (AID 1259380; active = well fitted curve in the direction sought with a large enough effect in the repeat runs; an effect the other way counts as inactive or inconclusive; note: nearly all actives have a fitted effect of over 30% in size; note: potency is the fitted concentration of half-maximal effect). The procedure, abridged:
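Cell viability counter screen: CellTiter-Glo luminescence (30 min, room temperature) measured in the same wells as the beta-lactamase readout, after 16 hr compound exposure at 37C of ER-beta-bla HEK293T cells in 2% charcoal-stripped FBS medium.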

Assay [4] is described as follows: qHTS assay to identify small molecule antagonists of the estrogen receptor beta (ER-beta) signaling pathway - cell viability counter screen (AID 1259382; active = well fitted curve in the direction sought with a large enough effect in the repeat runs; an effect the other way counts as inactive or inconclusive; note: series mostly up to about 92 µM; nearly all actives have a fitted effect of over 55% in size). The procedure, abridged: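 Cytotoxicity was measured in the same wells by CellTiter-Glo luminescence after 30 min at room temperature. Cells were ER-beta-bla HEK293T in charcoal-stripped serum, given compound together with 1 nM E2 and incubated 16 h at 37C.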

The target of assay [5] is Estrogen receptor (Homo sapiens) (UniProt P03372). As to the kind of experiment: qHTS assay to identify small molecule agonists of the estrogen receptor alpha (ER-alpha) signaling pathway in the presence of an antagonist (AID 1259383). Note: top concentration of the series differs between compounds; nearly all actives have a fitted effect of over 15% in size. A digest of the protocol: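 Agonist-mode confirmation run in the presence of 10.0nM (final) ICI-182,780 antagonist. The reporter was ERE-driven luciferase in VM7Luc4E2 cells, grown in charcoal-stripped serum. Cells were exposed to 15-concentration compound series for 22hr, then ONE-Glo luminescence was read.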
Estrogen receptor (Homo sapiens), sequence (P03372 whole entry, looked up): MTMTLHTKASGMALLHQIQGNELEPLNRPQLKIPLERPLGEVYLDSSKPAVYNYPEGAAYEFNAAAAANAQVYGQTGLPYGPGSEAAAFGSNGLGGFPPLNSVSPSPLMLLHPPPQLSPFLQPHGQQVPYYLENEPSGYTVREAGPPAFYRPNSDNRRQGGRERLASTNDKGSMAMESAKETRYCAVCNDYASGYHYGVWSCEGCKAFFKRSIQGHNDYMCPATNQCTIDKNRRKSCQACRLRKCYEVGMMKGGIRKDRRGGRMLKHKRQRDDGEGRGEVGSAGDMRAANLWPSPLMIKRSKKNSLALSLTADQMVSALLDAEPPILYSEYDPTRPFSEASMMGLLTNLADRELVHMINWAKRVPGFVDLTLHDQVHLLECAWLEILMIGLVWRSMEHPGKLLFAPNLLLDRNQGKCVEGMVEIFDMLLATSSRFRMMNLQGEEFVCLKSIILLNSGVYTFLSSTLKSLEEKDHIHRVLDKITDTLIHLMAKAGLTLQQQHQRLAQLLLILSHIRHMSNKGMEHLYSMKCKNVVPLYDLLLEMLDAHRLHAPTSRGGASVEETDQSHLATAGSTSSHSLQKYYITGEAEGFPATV

The nature of assay [6]: qHTS assay to identify small molecule agonists or antagonists of the thyroid stimulating hormone receptor (TSHR) signaling pathway - wild type cell line counter screen (AID 1259384). A digest of the protocol: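 Wild-type Hek293 cells, 800/well, 18 h at 37C, then compound with Ro20-1724 for 30 min RT. cAMP by HTRF (cAMP-d2/anti-cAMP cryptate), 1 h RT, fluorescence read. 15 concentrations, triplicates.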

The target in assay [7] is Thyrotropin receptor (Homo sapiens) (UniProt P16473). As to the kind of experiment: qHTS assay to identify small molecule antagonists of the thyroid stimulating hormone receptor (TSHR) signaling pathway (AID 1259385). Note: nearly all actives have a fitted effect of over 20% in size. The procedure, abridged:
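TSHR-HEK293 cells (800/well) plated 18 h, then compounds with Ro20-1724 and TSH at 1.5 ng/mL final, 30 min at room temperature. cAMP quantified by HTRF (cAMP-d2/anti-cAMP-cryptate, 1 h); 15 concentrations in triplicate.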

Assay [8] can be described thus: qHTS assay to identify small molecule agonists of the estrogen receptor alpha (ER-alpha) signaling pathway in the presence of an antagonist - cell viability counter screen (AID 1259386; active = well fitted curve in the direction sought with a large enough effect in the repeat runs; an effect the other way counts as inactive or inconclusive; note: series mostly up to about 92 µM; nearly all actives have a fitted effect of over 30% in size). A digest of the protocol: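 Compounds tested at 15 concentrations for 22 h at 37C alongside 10.0nM (final) ICI-182,780 antagonist, in VM7Luc4E2 cells grown in phenol red-free, charcoal-stripped medium. Viability read by CellTiter-Fluor fluorescence after 1 h reagent incubation.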

Assay [9] concerns the target Progesterone receptor (Homo sapiens) (UniProt P06401). As to the kind of experiment: qHTS assay to identify small molecule agonists of the progesterone receptor (PR) signaling pathway (AID 1346784). Note: nearly all actives have a fitted effect of over 30% in size. A digest of the protocol:
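Beta-lactamase reporter read-out: after 16 hr compound treatment at 37C and a further 2 hr at room temperature with LiveBLAzer B/G FRET substrate, fluorescence was measured in PR-UAS-bla HEK 293T cells grown in 2% charcoal-stripped serum.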

The target is the same in assay [10]. As to the kind of experiment: qHTS assay to identify small molecule antagonists of the progesterone receptor (PR) signaling pathway (AID 1346795; active = well fitted inhibition curve with a large enough effect in the signal ratio in the repeat runs, not every such curve was filed as active; the % refers to the signal ratio). The procedure, abridged:
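Read-out is fluorescence from the LiveBLAzer B/G FRET substrate, cleaved by a UAS-controlled beta-lactamase in PR-UAS-bla HEK293T cells after 16 hr exposure to compound plus 1 nM promegestone (final), followed by 2 hr at room temperature.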

Assay [11] can be described thus: qHTS assay to identify small molecule antagonists of the progesterone receptor (PR) signaling pathway - cell viability counter screen (AID 1346798; active = well fitted curve in the direction sought with a large enough effect in the repeat runs; an effect the other way counts as inactive or inconclusive;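 note: HEK293T PR-UAS-bla cells stimulated with the agonist R5020; series mostly up to about 92 µM; nearly all actives have a fitted effect of over 50% in size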). A digest of the protocol:
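HEK293T PR-UAS-bla, 2% charcoal-stripped FBS; 4 hr pre-plate; cpd + R5020, 16 h 37C; LiveBLAzer read first; then CellTiter-Glo 30 min RT, luminescence.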

Assay [12] can be described thus: qHTS assay to identify small molecule agonists of the progesterone receptor (PR) signaling pathway - cell viability counter screen (AID 1346799). Note: nearly all actives have a fitted effect of over 45% in size. The procedure, abridged: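 Luminescence from CellTiter-Glo, added after the beta-lactamase FRET read in the same wells, gave cytotoxicity in PR-UAS-bla HEK293T cells treated with compounds for 16 hr at 37C.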
The nature of assay [13]: qHTS assay to identify small molecule antagonists of the TGF-beta/Smad signaling pathway - cell viability counter screen (AID 1346824; active = well fitted curve in the direction sought with a large enough effect in the repeat runs; an effect the other way counts as inactive or inconclusive; note: nearly all actives have a fitted effect of over 50% in size). A digest of the protocol:
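SBE-bla HEK 293T cells, incubated overnight, then compound plus 0.25 ng/mL TGF-beta1 (stock added) for 5 hr at 37 C. Viability was read in the same wells by CellTiter-Glo luminescence after 30 min at room temperature.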

Assay [14] in a line: qHTS assay to identify small molecule agonists of the TGF-beta/Smad signaling pathway - cell viability counter screen (AID 1346829; active = well fitted curve in the direction sought with a large enough effect in the repeat runs; an effect the other way counts as inactive or inconclusive; note: top concentration of the series differs between compounds; nearly all actives have a fitted effect of over 45% in size). A digest of the protocol: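 CellTiter-Glo luminescence readout; SBE-bla HEK 293T cells, overnight plating, compound 5 hr at 37 C/5% CO2, then bla substrate 2 hr RT, then CellTiter-Glo 30 min RT.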
The nature of assay [15]: qHTS assay to identify small molecule agonists of the TGF-beta/Smad signaling pathway (AID 1346859; active = well fitted activation curve with a large enough effect in the signal ratio in the repeat runs, not every such curve was filed as active; the % refers to the signal ratio; note: series mostly up to about 77 µM). The procedure, abridged: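 SBE-bla HEK 293T, 4,000 cells/well, plated o/n; cpd in DMSO, 5 hr, 37 C/5% CO2; B/G FRET substrate 2 hr RT; ex 405, em 460/530 nm.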
For assay [16], the target named is Thyrotropin-releasing hormone receptor (Homo sapiens) (UniProt P34981). Kind of assay: qHTS assay to identify small molecule antagonists of the thyrotropin-releasing hormone receptor (TRHR) signaling pathway (AID 1346877; active = well fitted inhibition curve with a large enough effect in the repeat runs, not every such curve was filed as active; note: series mostly up to about 51 µM). A digest of the protocol:
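Antagonist mode: after a 5 min room-temperature compound exposure, cells were stimulated with 1 nM (final) TRH. Dye-loaded TRHR-HEK293 cells were used, and calcium-dependent fluorescence was followed for 3 min, with 15-point titrations run in triplicate.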

Assay [17] has the same target. Kind of assay: qHTS assay to identify small molecule agonists of the thyrotropin-releasing hormone receptor (TRHR) signaling pathway (AID 1346891). Note: series mostly up to about 58 µM. The procedure, abridged: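 Intracellular calcium rise, read as fluorescence every second for 3 min, served as the agonist signal in dye-loaded HEK293 cells expressing TRHR; each compound ran at 15 concentrations in triplicate.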

The target of assay [18] is Estrogen receptor beta (Homo sapiens) (UniProt Q92731). As to the kind of experiment: qHTS assay to identify small molecule agonists of the estrogen receptor beta (ER-beta) signaling pathway (AID 1259377; active = well fitted activation curve with a large enough effect in the signal ratio in the repeat runs, not every such curve was filed as active; the % refers to the signal ratio). The procedure, abridged:
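HEK293T ER-beta-UAS-bla; 2% charcoal-stripped FBS; cells pre-incubated 6 hr, compound 16 hr, 37C/5% CO2; LiveBLAzer B/G FRET substrate 2 h RT; fluorescence intensity read.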

Assay [19] shares this target. Kind of assay: qHTS assay to identify small molecule antagonists of the estrogen receptor beta (ER-beta) signaling pathway (AID 1259378; active = well fitted inhibition curve with a large enough effect in the signal ratio in the repeat runs, not every such curve was filed as active; the % refers to the signal ratio; note: potency is the fitted concentration of half-maximal effect). A digest of the protocol:
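ER-beta-UAS-bla HEK293T cells in 2% charcoal-stripped FBS medium treated with compound plus 1nM final 17-beta-estradiol for 16 hr at 37C. Beta-lactamase reporter read by FRET substrate fluorescence after 2 hours at room temperature.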

The target in assay [20] is Androgen receptor (Homo sapiens) (UniProt P10275). Kind of assay: qHTS assay to identify small molecule agonists of the androgen receptor (AR) signaling pathway in the presence of an antagonist (AID 1259381). Note: nearly all actives have a fitted effect of over 15% in size. The procedure, abridged:
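Agonist-mode confirmation run against 3.0 uM final nilutamide: compounds titrated at 15 concentrations onto MDA-kb2 MMTV-luciferase reporter cells. Luminescence measured with ONE-Glo following 16 hr incubation, 37C, 0% CO2.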

Thyrotropin-releasing hormone receptor (Homo sapiens), sequence (P34981 whole entry, looked up): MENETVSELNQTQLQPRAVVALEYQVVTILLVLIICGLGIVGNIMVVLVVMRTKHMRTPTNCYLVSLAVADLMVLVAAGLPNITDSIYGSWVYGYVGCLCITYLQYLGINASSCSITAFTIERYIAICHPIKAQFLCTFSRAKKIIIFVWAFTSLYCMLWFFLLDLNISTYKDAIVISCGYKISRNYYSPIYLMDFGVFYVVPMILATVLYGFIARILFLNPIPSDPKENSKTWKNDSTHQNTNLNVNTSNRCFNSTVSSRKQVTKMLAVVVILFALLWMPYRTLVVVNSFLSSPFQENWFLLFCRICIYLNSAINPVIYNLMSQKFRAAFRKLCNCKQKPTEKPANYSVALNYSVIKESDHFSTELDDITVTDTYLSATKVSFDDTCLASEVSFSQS
Estrogen receptor beta (Homo sapiens), sequence (Q92731 whole entry, looked up): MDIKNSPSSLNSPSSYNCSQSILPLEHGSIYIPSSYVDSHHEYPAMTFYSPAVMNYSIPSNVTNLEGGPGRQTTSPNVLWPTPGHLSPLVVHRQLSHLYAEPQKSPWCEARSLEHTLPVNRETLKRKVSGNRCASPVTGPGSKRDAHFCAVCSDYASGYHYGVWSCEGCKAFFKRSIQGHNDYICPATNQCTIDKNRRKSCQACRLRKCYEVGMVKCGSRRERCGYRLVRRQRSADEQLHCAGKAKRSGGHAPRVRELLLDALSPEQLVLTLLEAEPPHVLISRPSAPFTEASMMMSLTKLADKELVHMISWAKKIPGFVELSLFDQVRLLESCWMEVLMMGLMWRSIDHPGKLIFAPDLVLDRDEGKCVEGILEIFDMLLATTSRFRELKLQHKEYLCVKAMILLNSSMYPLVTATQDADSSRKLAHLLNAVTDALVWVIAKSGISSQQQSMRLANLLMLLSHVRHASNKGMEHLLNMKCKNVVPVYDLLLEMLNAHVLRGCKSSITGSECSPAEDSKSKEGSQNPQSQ
Thyrotropin receptor (Homo sapiens), sequence (P16473 whole entry, looked up): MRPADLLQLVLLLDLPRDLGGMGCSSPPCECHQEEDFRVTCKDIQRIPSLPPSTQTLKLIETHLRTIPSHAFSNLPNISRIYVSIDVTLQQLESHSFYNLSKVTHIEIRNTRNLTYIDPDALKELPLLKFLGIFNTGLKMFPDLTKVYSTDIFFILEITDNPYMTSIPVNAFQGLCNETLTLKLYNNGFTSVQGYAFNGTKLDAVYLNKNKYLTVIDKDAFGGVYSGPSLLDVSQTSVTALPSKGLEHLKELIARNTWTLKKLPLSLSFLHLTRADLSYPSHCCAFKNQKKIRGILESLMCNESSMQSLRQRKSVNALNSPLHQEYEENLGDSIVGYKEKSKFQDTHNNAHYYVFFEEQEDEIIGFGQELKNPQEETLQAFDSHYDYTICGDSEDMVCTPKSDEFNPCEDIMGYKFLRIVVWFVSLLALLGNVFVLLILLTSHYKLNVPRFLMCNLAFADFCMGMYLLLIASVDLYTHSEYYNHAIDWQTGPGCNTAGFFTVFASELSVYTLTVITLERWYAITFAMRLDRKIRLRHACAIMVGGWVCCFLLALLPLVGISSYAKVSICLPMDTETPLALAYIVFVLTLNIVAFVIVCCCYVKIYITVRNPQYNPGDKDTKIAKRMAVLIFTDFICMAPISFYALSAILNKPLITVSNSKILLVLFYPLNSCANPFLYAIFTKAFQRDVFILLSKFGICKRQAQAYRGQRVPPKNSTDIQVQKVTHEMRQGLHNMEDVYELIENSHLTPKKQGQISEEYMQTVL
Progesterone receptor (Homo sapiens), sequence (P06401 whole entry, looked up): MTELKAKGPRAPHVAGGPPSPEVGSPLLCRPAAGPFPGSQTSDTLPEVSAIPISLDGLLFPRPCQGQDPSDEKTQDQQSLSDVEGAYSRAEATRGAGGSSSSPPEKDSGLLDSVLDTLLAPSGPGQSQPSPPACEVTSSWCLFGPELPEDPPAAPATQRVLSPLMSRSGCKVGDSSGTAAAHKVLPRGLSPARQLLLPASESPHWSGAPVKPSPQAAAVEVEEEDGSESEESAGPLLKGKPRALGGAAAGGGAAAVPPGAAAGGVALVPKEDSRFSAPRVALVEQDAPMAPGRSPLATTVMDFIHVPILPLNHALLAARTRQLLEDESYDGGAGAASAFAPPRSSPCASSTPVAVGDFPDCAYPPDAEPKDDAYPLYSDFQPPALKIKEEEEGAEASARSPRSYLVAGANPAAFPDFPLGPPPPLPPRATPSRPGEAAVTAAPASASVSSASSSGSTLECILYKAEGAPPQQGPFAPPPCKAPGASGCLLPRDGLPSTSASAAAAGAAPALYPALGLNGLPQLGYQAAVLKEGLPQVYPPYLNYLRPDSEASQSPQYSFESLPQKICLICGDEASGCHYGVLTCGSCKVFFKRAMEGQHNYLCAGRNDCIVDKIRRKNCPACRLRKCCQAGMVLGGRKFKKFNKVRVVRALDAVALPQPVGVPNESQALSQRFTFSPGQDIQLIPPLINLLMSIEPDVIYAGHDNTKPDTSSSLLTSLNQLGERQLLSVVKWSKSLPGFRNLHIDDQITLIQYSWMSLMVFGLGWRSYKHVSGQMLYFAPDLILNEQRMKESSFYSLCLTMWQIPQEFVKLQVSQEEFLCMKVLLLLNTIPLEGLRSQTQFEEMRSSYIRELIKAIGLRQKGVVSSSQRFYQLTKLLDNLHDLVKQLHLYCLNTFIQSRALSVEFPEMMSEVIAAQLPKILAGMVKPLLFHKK
Androgen receptor (Homo sapiens), sequence (P10275 whole entry, looked up): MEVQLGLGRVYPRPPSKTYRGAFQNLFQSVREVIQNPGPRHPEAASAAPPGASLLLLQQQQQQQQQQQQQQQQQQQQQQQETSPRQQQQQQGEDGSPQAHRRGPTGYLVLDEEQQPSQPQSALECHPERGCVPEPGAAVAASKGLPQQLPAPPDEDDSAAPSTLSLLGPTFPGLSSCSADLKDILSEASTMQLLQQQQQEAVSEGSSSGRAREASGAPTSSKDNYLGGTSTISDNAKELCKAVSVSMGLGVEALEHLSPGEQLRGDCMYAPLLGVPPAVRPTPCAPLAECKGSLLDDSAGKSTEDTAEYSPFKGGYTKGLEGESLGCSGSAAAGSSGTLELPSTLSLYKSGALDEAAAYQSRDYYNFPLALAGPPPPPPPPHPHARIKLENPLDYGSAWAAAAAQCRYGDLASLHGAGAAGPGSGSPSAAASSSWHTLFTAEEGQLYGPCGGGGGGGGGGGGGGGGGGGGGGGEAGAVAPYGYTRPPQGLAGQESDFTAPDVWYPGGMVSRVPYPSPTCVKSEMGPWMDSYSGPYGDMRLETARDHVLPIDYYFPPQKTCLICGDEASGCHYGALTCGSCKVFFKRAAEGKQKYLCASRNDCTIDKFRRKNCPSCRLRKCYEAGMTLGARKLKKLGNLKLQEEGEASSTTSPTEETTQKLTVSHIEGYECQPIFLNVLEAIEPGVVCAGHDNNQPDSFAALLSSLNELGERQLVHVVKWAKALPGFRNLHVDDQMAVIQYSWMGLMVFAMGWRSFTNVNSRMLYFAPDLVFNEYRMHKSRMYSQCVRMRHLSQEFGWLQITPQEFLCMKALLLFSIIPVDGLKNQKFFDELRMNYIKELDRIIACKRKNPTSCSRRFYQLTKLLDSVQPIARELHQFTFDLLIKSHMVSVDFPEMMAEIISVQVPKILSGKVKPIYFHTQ

In the case of `CCC(Cc1c(I)cc(I)c(N)c1I)C(=O)O` (stereo not drawn), the Potency result in [1], in assay [2], in [4], in [5], in [6] and in assay [7] was “inactive” throughout. Moreover, the Potency result in assay [8], in assay [9], in assay [10], in assay [11], in assay [12] and in assay [13] was “inactive” throughout. The Potency entry in assay [14], in assay [16] and in assay [17] was “inactive” each time. Further, the Potency in [3] was 33.3 µM (active). Besides, the compound was classed as inactive in assay [15].
As to `Cc1ccc(S(=O)(=O)NCl)cc1`, the Potency result in [1], in assay [2], in assay [3], in assay [4], in assay [5] and in [6] was “inactive” throughout. The Potency result in assay [7], in assay [8], in [9], in assay [10], in [11] and in assay [12] was “inactive” each time. The Potency entry in assay [13] and in assay [14] was “inactive” in each case. Also, the outcome in assay [15] was inactive.
In the case of `OCCNCCO`, the Potency entry in [1], in [2], in [3], in [4], in assay [5] and in [6] was “inactive” in each case. In addition, the Potency entry in [7], in assay [8], in assay [9], in [10], in assay [11] and in assay [12] was “inactive” in each case. Besides, the Potency result in assay [13], in assay [14], in assay [16] and in [17] was “inactive” each time. In addition, the result in assay [15] was inactive.
For `C=C[Si](OCCOC)(OCCOC)OCCOC`, the Potency result in assay [1], in assay [2], in assay [3], in assay [4], in assay [5] and in [6] was “inactive” each time. For the same compound, the Potency result in assay [7], in assay [9], in [10], in assay [11], in [12] and in [13] was “inactive” throughout. Besides, the Potency entry in assay [14] was “inactive”. Besides, the outcome in assay [15] was inactive.
As for `Cc1ccc(C(C)(C)C)c(O)c1`, the Potency entry in assay [1], in assay [18], in assay [19], in assay [2], in [4] and in assay [5] was “inactive” throughout. Moreover, the Potency entry in assay [6], in assay [7], in assay [8], in assay [9], in [10] and in [11] was “inactive” in each case. Besides, the Potency result in [12], in assay [13], in assay [14], in assay [16] and in assay [17] was “inactive” throughout. Further, the compound was classed as inactive in [15].
On to `CC(=O)Oc1ccc(C(c2ccc(OC(C)=O)cc2)c2ccccn2)cc1`, for which the Potency entry in assay [1], in assay [18], in assay [3], in assay [20], in assay [4] and in assay [5] was “inactive” each time. For the same compound, the Potency result in assay [6], in assay [7], in assay [9], in [10], in assay [11] and in assay [12] was “inactive” in each case. The Potency entry in assay [13], in [14], in [16] and in [17] was “inactive” each time. In addition, the Potency in assay [19] is 2.16 µM (active) and 3.76 µM (active).
